# Results filed as inconclusive are left out. Entries that show only a call come without a potency. Active and inactive are the calls of the source. Calls follow the shape of the dose curve; as a rule, active = well fitted inhibition curve with a large enough effect; inconclusive = small, poorly fitted or top-dose-only effect; inactive = no such curve, though single readings can be large or run the other way.
# Assays:
# [1] = tested on: Zika virus NS2B-NS3 protease (unlinked complex); test: Primary screen GU Rhodamine qHTS for Zika virus inhibitors: Unlinked NS2B-NS3 protease assay (AID 1347159); also: nearly all actives have a fitted effect of over 60% in size
# Procedure, shortened: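 Unlinked NS2B/NS3, 25 nM; Rhod110 peptide, 1.5 microM; compounds, up to 114 microM. Reaction run 15 min at RT in 10 mM Tris-HCl pH 8.0, 0.01% Tween 20; kinetic fluorescence change fitted with a 4-parameter Hill model.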
# [2] = tested on: Zika virus NS2B-NS3 protease (linked construct); test: Primary screen NINDS Rhodamine qHTS for Zika virus inhibitors (AID 1347160); also: nearly all actives have a fitted effect of over 55% in size
# Procedure, shortened: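 Single-chain NS2B-NS3 protease, 25 nM, pH 8.0; compounds preincubated 15 min. Activity: Rhodamine110 release from 1.5 microM substrate over 15 min, room temperature, data fitted to 4-parameter Hill.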
Structure (SMILES),Potency [1],Potency [2],"activity change, negative = inhibition [1]"
CCCCCOC(=O)Nc1nc(=O)n(C2O[C@H](C)[C@@H](O)[C@H]2O)cc1F (stereo partly drawn),inactive,inactive,–
C=C1CCC2C(C)(C(=O)OC)CCCC2(C)C1CCC1=CCOC1=O (stereo not drawn),inactive,inactive,–
CC1OC(O[C@@H]2[C@@H](O)[C@H](OC(=O)[C@]34CCC(C)(C)C[C@H]3C3=CCC5[C@@]6(C)CC[C@H](O[C@@H]7O[C@H](C(=O)O)[C@@H](O)[C@H](O[C@@H]8OC[C@@H](O)[C@H](O)[C@H]8O)[C@H]7O[C@@H]7O[C@H](CO)[C@H](O)[C@H](O)[C@H]7O)[C@@](C)(C=O)C6CC[C@@]5(C)[C@]3(C)C[C@H]4O)O[C@H](C)[C@@H]2OC2OC(C)C(OC3OCC(O)C(O)C3O)C(O)C2O)C(O)C(O)C1O (stereo partly drawn),–,inactive,7.56% [at 19.1 µM] (inactive)
CC1=C2CC(=O)C(C)CC/C=C(\C)CC2(O)OC1=O (stereo not drawn),inactive,inactive,–
COc1c(O)cc2c(c1O)C(=O)O[C@H](C)[C@H]2O,inactive,inactive,–
COC(=O)[C@@H](NC(=O)[C@H](CC(C)C)NC(=O)N(Cc1ccccc1)C[C@@H](O)[C@H](Cc1ccccc1)NC(=O)OC(C)(C)C)C(C)C,–,inactive,14.8% [at 19.1 µM] (inactive)
C[C@@H]1C[C@@H](O)[C@@]2(CO)C(CO)=CCC[C@@H]2[C@@]12C[C@@H](c1ccoc1)OC2=O,inactive,inactive,–
COc1cc(C(=O)OC[C@H]2O[C@@H](OC(C)(C)C(=O)O)[C@H](O)[C@@H](O)[C@@H]2O)cc(OC)c1O,inactive,inactive,–
O=C(O[C@H]1[C@H](Oc2ccc(O)cc2CO)O[C@H](CO)[C@@H](O)[C@@H]1O)c1ccccc1,inactive,inactive,–
